In PubChem BioAssay AID1159580 (chemical genetic matrix, 2015):
Hit rate of the full screen: of about 5,500 compounds, about 2,000 (36%) were called active. Inconclusive results (about 18%) are left out. Rule as the data show it: active = normalized growth mostly below about 0.91 (no sharp cut-off); inconclusive = no clear call, values can overlap the other calls; inactive = mostly above about 0.92. The list shows a part of the results.

Test: chemical genetic growth profiling, strain panel (AID 1159580);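 also: tested at 20 µM; growth read once vehicle control cultures reached saturation at 30 °C; 1 = growth at the plate median or of vehicle wells; lower values mean less growth of the strain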
Settings: growth OD
[1] = S. cerevisiae deletion strains, locus YAL013W, strain DEP1, hits give low values
[2] = S. cerevisiae deletion strains, locus YGR078C, strain PAC10, hits give low values
[3] = S. cerevisiae deletion strains, locus YMR263W, strain SAP30, hits give low values
[4] = S. cerevisiae deletion strains, locus YMR307W, strain GAS1, hits give low values
[5] = S. cerevisiae deletion strains, locus YNL153C, strain GIM3, hits give low values
[6] = S. cerevisiae deletion strains, locus YNL322C, strain KRE1, hits give low values

Measured: normalized growth

CCOC(=O)c1c(Nc2ccccc2)sc([N+](=O)[O-])c1N
active: S. cerevisiae deletion strains, locus YLR085C, strain ARP6, hits give low values 0.762 | [4] 0.66 | S. cerevisiae deletion strains, locus YPL241C, strain CIN2, hits give low values 0.849
inactive: [1] 0.941 | S. cerevisiae deletion strains, locus YBR229C, strain ROT2, hits give low values 1.01 | S. cerevisiae deletion strains, locus YDL101C, strain DUN1, hits give low values 1.02 | S. cerevisiae deletion strains, locus YDR150W, strain NUM1, hits give low values 0.969 | S. cerevisiae deletion strains, locus YEL061C, strain CIN8, hits give low values 0.985 | [2] 0.985 | S. cerevisiae deletion strains, locus YHR030C, strain SLT2, hits give low values 0.743 | S. cerevisiae deletion strains, locus YHR087W, strain rtc3, hits give low values 0.98 | S. cerevisiae deletion strains, locus YJR043C, strain POL32, hits give low values 0.956 | S. cerevisiae deletion strains, locus YJR075W, strain HOC1, hits give low values 0.949 | S. cerevisiae deletion strains, locus YKL190W, strain CNB1, hits give low values 0.977 | S. cerevisiae deletion strains, locus YLR039C, strain RIC1, hits give low values 0.964 | S. cerevisiae deletion strains, locus YLR058C, strain SHM2 (second series), hits give low values 1 | S. cerevisiae deletion strains, locus YLR262C, strain YPT6, hits give low values 0.965 | S. cerevisiae deletion strains, locus YML094W, strain GIM5, hits give low values 0.961 | S. cerevisiae deletion strains, locus YMR219W, strain ESC1, hits give low values 0.998 | [3] 0.931 | [5] 0.986 | S. cerevisiae deletion strains, locus YNL298W, strain CLA4 (second series), hits give low values 0.917 | [6] 0.985 | S. cerevisiae deletion strains, locus YNR030W, strain Alg12, hits give low values 0.952 | S. cerevisiae deletion strains, locus YPL055C, strain LGE1, hits give low values 0.846 | S. cerevisiae deletion strains, locus YPR135W, strain CTF4, hits give low values 0.783 | S. cerevisiae strains, strain wild type, hits give low values 0.977

C#CCN1C(C)=C(C(=O)OC)C(c2cccc([N+](=O)[O-])c2)C(C(=O)OCC)=C1C (configuration not stated)
inactive: [1] 1.01 | S. cerevisiae deletion strains, locus YAL040C, strain CLN3, hits give low values 0.971 | S. cerevisiae deletion strains, locus YCL061C, strain MRC1 (second series), hits give low values 1 | S. cerevisiae deletion strains, locus YDR363W, strain ESC2, hits give low values 1.01 | S. cerevisiae deletion strains, locus YER002W, strain NOP16, hits give low values 1.02 | [2] 0.996 | [3] 1.02 | [4] 0.998 | S. cerevisiae deletion strains, locus YNL128W, strain TEP1, hits give low values 1.03 | [5] 0.988 | S. cerevisiae deletion strains, locus YNL175C, strain NOP13, hits give low values 1.04 | S. cerevisiae deletion strains, locus YNL197C, strain WHI3, hits give low values 1.03 | S. cerevisiae deletion strains, locus YNL224C, strain SQS1, hits give low values 1 | [6] 1 | S. cerevisiae deletion strains, locus YOR083W, strain WHI5 (second series), hits give low values 1.04
